# Measurements as given in PubChem BioAssay AID504862 (Sanford-Burnham Center for Chemical Genomics, 2011).
# The list shows a part of the results. Unmarked numbers belong to inactive results.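 How the source made its calls: active means average inhibition reaching 50% or more with the compound at 20 µM; inactive means the rest.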
# Tested on: diaphorase (Clostridium kluyveri)
# Assay: diaphorase inhibitors and chemical oxidizers, confirmation, counter-screen for P. falciparum G6PD inhibitor project, biochemical, fluorescence intensity, 10 µM NADPH (AID 504862);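 further: resorufin red fluorescence formed as diaphorase reduces resazurin using NADPH; 0% = DMSO with enzyme and 100% = DMSO without enzyme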
# Conditions: diaphorase-coupled resazurin reduction, NADPH 10 uM, at 20 µM, active compounds read high
smiles,measurement,value
O=C1NC(=O)N(c2ccccc2)C(=O)/C1=C/c1ccc([N+](=O)[O-])s1,inhibition,47.3%
